Assay outcomes (PubChem)
Pf growth 96h – P. falciparum growth inhibition at 96 hours | P. falciparum luciferase reporter growth, 96 h | Potency, µM (highest dose often 28.7 µM), for the others: at the top dose activity change, negative = inhibition, most hits filed as inhibitors | hit rate 6.9% among 320,000 | AID 504834; note: potency is the fitted concentration of half-maximal effect; % is set by controls: 0 for no effect and ±100 for the full control effect
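Compounds incubated with erythrocytes infected by luciferase-expressing P. falciparum (2% hematocrit, 0.05% parasitemia final) for 96 hours, 37 C in 5% CO2. Growth inhibition scored as decreased luciferase luminescence.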
CHX counter – counter-screen hit for Shiga toxin inhibitors, cycloheximide; cell reporter, cycloheximide protein synthesis inhibition counterscreen; max response, %; hit rate 12% among 300,000; AID 2314; in the data active = max response mostly above about 13%, no sharp cut-off; inactive = mostly below about 14%; note: read at 38.3 µM for the half of the compounds with a filed dose; 0% is about no effect
HCV inhibitor – HCV inhibition. Potency, µM (top dose mostly 41.8 µM), for inactives: at the highest dose activity change, negative = inhibition, actives largely listed as inhibitors. Huh7.5.1 HCVcc-Cre infection, luciferase reporter, 44 h. hit rate 3.4% among 340,000; note: potency is the fitted concentration of half-maximal effect; % is set by controls: 0 for no effect and ±100 for the full control effect
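After 44 h co-culture of compound, cells and HCVcc-Cre (~0.5 moi), substrate is added for 15 min at room temperature and luciferase measured over 15 sec. Cells were seeded at 1,000/well and pre-cultured 4 h.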
Shiga toxin inh – inhibitors of Shiga toxin in Vero cells; Vero cells, Shiga toxin protein synthesis inhibition reporter; inhibition, % at 38.7 µM; hit rate 9.2% among 290,000; in the data active = inhibition mostly above about 28%, no sharp cut-off; inactive = mostly below about 43%; note: 0% is about no effect
AMA1-RON2 inh – AMA1-RON2 (P. falciparum) interaction inhibition | AlphaScreen AMA1-biotinylated RON2 peptide binding | Potency, µM (top dose mostly 58.2 µM), without a hit: at the highest dose activity change, negative = inhibition, usual class: inhibitors | hit rate 0.2% among 360,000 | AID 720542;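 note: potency is the fitted concentration of half-maximal effect; 0% = vehicle wells and -100% = peptide control; nearly all actives have a fitted effect of over 45% in size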
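AMA1 (3D7) with his tag at 25 nM final met compounds first, then biotinylated RON2 peptide at 25 nM; detection used donor plus acceptor beads, 10 µg/mL apiece, read by AlphaScreen after 30 min at room temperature.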
Pf growth 48h – inhibits P. falciparum growth in the first generation, 48 h. hit rate 5.9% among 310,000. P. falciparum luciferase growth in erythrocytes, 48 h. Potency, µM (top dose mostly 28.7 µM), without a hit: at the highest dose activity change, negative = inhibition, usual class: inhibitors. AID 504832; note: potency is the fitted concentration of half-maximal effect; % is set by controls: 0 for no effect and ±100 for the full control effect
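Erythrocytes infected with P. falciparum carrying an integrated firefly luciferase reporter (2% hematocrit, 0.1% parasitemia final) were exposed to compounds in RPMI 1640 with 0.5% Albumax at 37 C, 5% CO2. Growth inhibition was scored as reduced luminescence.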
* = called active by the depositor; ? = inconclusive; / = no result given; [ ] = remark or other dose. Rows were chosen to be rich in hits. Some 21% of all compounds tested hit in one or more screens of this group. Unless noted, calls come from the whole dose curve; as a rule, active = well fitted curve in the direction sought with a large enough effect; inconclusive = small, poorly fitted or top-dose-only effect, or another doubt; inactive = no such curve, though single readings can be large; an effect the other way counts as inactive or inconclusive.

SMILES	Pf growth 96h	CHX counter	HCV inhibitor	Shiga toxin inh	AMA1-RON2 inh	Pf growth 48h
Cc1cccc(C)c1NC(=O)C1(C)CSCC(=O)N1CCOc1ccccc1 (stereo not drawn)	/	/	/	/	-4.7%	/
O=C(CNc1ccc(C(F)(F)F)cc1)Nc1cccc(S(=O)(=O)N2CCCC2)c1	?	/	?	/	3.9%	?
O=C(COc1ccccc1F)c1ccc(O)cc1O	-7.9%	11.4	21.3%	-3.5	-9.5%	36.3%
CC(C)NS(=O)(=O)c1ccc(NC(=O)C(C)OC(=O)CCC2CCCC2)cc1 (stereo not drawn)	-4.1%	/	14.8%	/	16.1%	-10.0%
CCOC(=O)c1c(NC(=O)C2CCCN(S(=O)(=O)c3ccc(C)cc3)C2)sc2c1CCCC2 (stereo not drawn)	21.5%	-1.1	4.4%	-2.0	?	14.3%
Cc1cccc(OCC(=O)Nc2nnc(S(=O)(=O)N3CCCCCC3)s2)c1	11.7µM*	0.7	6.8%	-4.8	-1.5%	32.8%
COC(=O)/C=C/C(=O)N1CCN(c2ccccc2)CC1	?	-1.4	2.7%	31.6	11.4%	-5.3%
COc1cc(-c2noc(C3CCCN(C(=O)c4ccccc4)C3)n2)cc(OC)c1OC (stereo not drawn)	?	-0.6	-2.2%	-14.2	4.6%	-16.8%
Cc1cccc(C)c1-n1nnnc1C(c1ccnc2ccccc12)N1CCN(c2ccccc2F)CC1 (stereo not drawn)	/	/	/	/	45.6%	/
C=CCn1c(O)c(/C(C)=N/N2CCCCC2)c(=O)[nH]c1=O	-2.3%	38.3	5.8%	75.2*	10.0%	-4.0%
CCCS(=O)(=O)NC(=O)C1(C)CCCN(C(=O)c2ccccc2OC(F)(F)F)C1 (stereo not drawn)	/	/	/	/	6.3%	/
O=C1[C@@H]2[C@@H]3C[C@@H]([C@H]4ON=C(c5ccc(Cl)cc5)[C@@H]34)[C@@H]2C(=O)N1C1CCCCC1	10.4µM*	7.1	?	-5.6	-5.0%	24.5%
CC(C)NC(=O)C(c1ccc(F)cc1)N(C(=O)CCC(=O)Nc1ccccn1)C1CCCC1 (stereo not drawn)	-3.9%	-2.6	-4.3%	-6.9	1.6%	-22.5%
Cc1ccc(NC(=O)Nc2ccccc2CC[N+](=O)[O-])cc1	48.1%	16.1*	-20.6%	-2.4	-8.3%	29.0%
N#Cc1ccc(CSc2nnc(-c3cnccn3)o2)cc1	?	-1.8	8.5%	1.7	-7.4%	10.8%
COC(=O)N/N=C/c1ccc([N+](=O)[O-])s1	8.28µM*	7.5	?	27.5	19.2%	14.7µM*
CCC12CN(S(=O)(=O)c3ccc(C)cc3)CC(CC)(CN(S(=O)(=O)c3ccc(C)cc3)C1)C2=O	2.33µM*	-2.7	-11.7%	14.9	-0.9%	/
COc1cc(C(CCN2CCOCC2)c2c(OC)cc(OC)c3c2OC(=O)CC3c2ccc(N(C)C)cc2)cc(OC)c1OC (stereo not drawn)	?	4.7	-10.4%	-20.6	20µM*	?
COc1cc(C(=O)NCCC2=CCCCC2)cc(OC)c1OC	125.7%	-2.2	-22.5%	2.3	-5.3%	?
O[C@@H](c1cc(C(F)(F)F)nc2c(C(F)(F)F)cccc12)[C@H]1CCCCN1	0.0147µM*	/	8.91µM*	/	0.6%	0.0329µM*
CCOC(=O)c1ccccc1NC(=O)CN(c1ccc(OCC)cc1)S(C)(=O)=O	23.5%	-1.3	/	-14.5	/	11.5%
CCOC(=O)N1CCN(C(=O)c2ccc3ccccc3c2)CC1	0.4%	-2.6	13.8%	-7.2	-10.0%	10.1%
CC(NC(=O)c1cc(S(=O)(=O)N2CCOCC2)cn1C)c1ccccc1 (stereo not drawn)	22.0%	-4.3	24.5%	-8.3	14.7%	14.7%
COc1cc(/C=C2/SC(=S)N(CCC(=O)Nc3cccnc3)C2=O)cc(OC)c1OC	/	/	/	/	8.1%	/
COc1cccc2c1NC(C(=O)O)C1CC=CC21 (stereo not drawn)	79.9%	-1.8	-8.9%	-14.5	?	-15.7%
SMILES	Pf growth 96h	CHX counter	HCV inhibitor	Shiga toxin inh	AMA1-RON2 inh	Pf growth 48h
OC(c1cc(-c2ccc(Cl)cc2)nc2ccccc12)C1CCCCN1 (stereo not drawn)	0.0522µM*	1.1	?	-5.8	0.0%	0.037µM*
O=C(N/N=C/c1ccccc1F)c1cc2c(ccc3ccccc32)o1	-27.9%	12.3	-12.4%	-9.0	-19.5%	2.9%
O=C(NC(=O)c1ccccc1)Nc1ccccc1	151.3%	41.9*	5.6%	51.0*	-8.8%	28.9%
C[C@H](NC(=O)c1nc[nH]c1C(=O)N[C@@H](CCCCNC(=O)OC(C)(C)C)C(=O)OC(C)(C)C)c1ccccc1	?	8.6	?	-6.0	125.1%	10.4µM*
Cc1cc(O)c(Sc2ncn[nH]2)cc1NS(=O)(=O)c1ccc(Cl)cc1	-3.1%	/	15.8%	/	61.6%[11.6 µM]	-8.1%
Cc1scc(C(=O)N/N=C/c2ccc(Cl)s2)c1C	30.1%	46.8*	4.0%	50.1*	-11.0%	105.6%
Cc1ccc(C(=O)N2CCNC(=O)C2CC(=O)Nc2ccccc2)cc1 (stereo not drawn)	46.7%	-1.9	16.1%	-7.0	-13.9%	-0.1%
CC(=C1C(=O)c2ccccc2C1=O)N1CCN(c2ccc(F)cc2)CC1	12.9%	13.7*	3.2%	32.6*	1.5%	37.9%
C=CCn1c(O)c(C=Nc2ccccc2)sc1=S	?	27.7*	-8.2%	63.7*	13.8%	25.7%
O=C(c1ccco1)N1CCN(S(=O)(=O)c2ccc(Br)cc2)CC1	0.0%	-3.0	13.8%	-7.8	0.1%	-36.1%
CN(CC(=O)Nc1cc(Cl)ccc1-n1cncn1)Cc1ccccc1N1CCOCC1	/	/	/	/	106.2%	/
CC(=O)N1CCc2cc(NC(=O)c3ccc(C)cc3)ccc21	/	33.7*	-28.9%	46.7*	1.5%	13.9%
CCn1c(=O)n(CC)c2cc(N3CCCC3)c(NC(=O)c3ccc(OC)c(Br)c3)cc21	-22.0%	-4.8	?	2.5	-24.3%	13.1µM*
CCn1cnc2sc(C(=O)Oc3cccc(C)c3)c(C)c2c1=O	?	28.7*	1.41µM*	78.8*	-0.2%	145.6%
O=S(=O)(c1ccc(Cl)c(Cl)c1)c1snnc1-c1ccccc1	/	12.6	?	-24.9	-0.8%	?
Cc1cc(N2C(=O)C(=O)/C(=C(/O)c3ccc(F)cc3)C2c2ccc(Cl)cc2)no1 (stereo not drawn)	59.0%	1.3	1.5%	-10.8	0.8%	13.1µM*
COc1ccccc1CCC(=O)Nc1ccc(OC)c(S(=O)(=O)N2CCOCC2)c1	?	/	-2.7%	/	1.7%[11.6 µM]	-7.7%
CNc1ccc2c3c(cccc13)C(=O)N(C)C2=O	2.5%	-3.0	?	-4.4	1.4%	18.1%[0.00184 µM]
CCOc1ccc(N(CC(=O)NC2CCCC2)C(=O)CSc2nnc(COc3ccccc3)o2)cc1	7.38µM*	1.9	22.4µM*	10.5	-5.0%	/
COc1ccc(CCNC(=O)c2ccc(CNc3nc(=S)[nH]c4ccccc34)cc2)cc1OC	-6.1%	-2.1	10µM*	-7.3	35.8%	?
Cc1ccc(-c2nc3ccccc3s2)cc1NC(=O)c1ccc2c(c1)OCO2	43.9%	6.2	?	24.4	-1.5%	?
Cc1ccc(NC(=O)C2CCCN(C(=O)c3ccc(Cl)cc3)C2)cc1 (stereo not drawn)	45.2%	47.7	-28.6%	69.7*	17.6%	10.6%
COc1ccccc1NC(=O)COc1ccc(C(=O)NC2CCCc3ccccc32)cc1OC (stereo not drawn)	?	-2.6	?	-6.6	22.2%	?
COC(=O)/C=C/C(=O)N1CCN(c2ccccc2C)CC1	7.38µM*	0.7	-0.7%	1.8	-12.1%	-16.8%
